From PubChem
Compounds with a hit are over-represented: about 18% of the library has one in this group of screens.
TDP1 cell CPT: growth inhibition of DT40 Tdp1-/-;hTDP1 cells with camptothecin (screen for TDP1 inhibitors); chicken DT40 Tdp1-/-;hTDP1 cells + 20 nM CPT, ATP luminescence, 48 h; Potency, µM (highest dose often 46.2 µM), for inactives: at the highest dose activity change, negative = growth inhibition, hits mostly inhibitors; AID 686979; 420,000 tested, 12% active; note: potency is the fitted concentration of half-maximal effect; % is set by controls: 0 for no effect and ±100 for the full control effect; nearly all actives have a fitted effect of over 55% in size
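Chicken DT40 Tdp1-/- cells complemented with human TDP1, 400 cells/well, exposed to compounds plus 20 nM camptothecin for at least 48 h at 37 C; viability read as ATP content by CellTiter-Glo luminescence.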
IL-1B inflam inh: inflammasome signaling inhibition, IL-1 beta readout | THP-1 LPS/ATP IL-1B secretion, AlphaLISA, 16 h; stronger effect = lower value | activity change, % at 57.5 µM | 360,000 tested, 4.7% active | AID 743279; in the data active = activity change below about -50%; inconclusive = mostly about -30% to -49%; note: % is set by controls: 0 for no effect and ±100 for the full control effect
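THP-1 cells pretreated 1 hr with compounds (up to 57.5 uM final), then stimulated with LPS (250 ng/mL final) plus ATP (1.25 mM final); secreted IL-1B measured by AlphaLISA after 16 hr, decreased signal indicating inhibition.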
HepG2 viability: counter-screen for TGF-b inhibitors: cytotoxicity in HepG2 cells. HepG2 CAGA-GFP viability, ATP luminescence, 18 h. Potency, µM (doses to about 46.1 µM), inactives show at the highest dose activity change, negative = cytotoxicity, usual class: cytotoxic. 410,000 tested, 0.76% active. AID 588856; note: potency is the fitted concentration of half-maximal effect
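HepG2 CAGA-GFP cells (1000/well, DMEM with 1% FBS) received compound, then TGF-beta at 500 pg/mL final, and were incubated 18 hours at 37 degrees C. Viability was read by CellTiter-Glo luminescence. Media-only wells were set as complete cell-killing and DMSO as no toxicity.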
TGFb inhibitor: inhibitors of TGF-b signaling. HepG2 CAGA-GFP TGF-b/SMAD3 reporter, GFP fluorescence, 18 h; TGF-beta stimulated, 500 pg/mL final. Potency, µM (top dose mostly 46.1 µM), for the others: at the top dose activity, negative = inhibition, most hits filed as inhibitors. 410,000 tested, 1.2% active. AID 588855; note: potency is the fitted concentration of half-maximal effect; % is set by controls: 0 for no effect and ±100 for the full control effect; nearly all actives have a fitted effect of over 65% in size
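First, reporter cells (HEPG2 CAGA-GFP) rested 2 h at 37 degrees C. Next, compounds were pinned in and TGF-beta added to 500 pg/mL final. After 18 h, GFP was imaged per cell and summed per well.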
TDP1 block: TDP1 (human) enzyme inhibition; Potency, µM (highest dose often 130 µM), without a hit: at the top dose activity change, negative = inhibition, hits mostly inhibitors; Q9NUW8; 350,000 tested, 0.28% active; recombinant TDP1, AlphaScreen DNA substrate cleavage; note: potency is the fitted concentration of half-maximal effect; % is set by controls: 0 for no effect and ±100 for the full control effect; nearly all actives have a fitted effect of over 40% in size
Target sequence (Q9NUW8 whole entry, looked up): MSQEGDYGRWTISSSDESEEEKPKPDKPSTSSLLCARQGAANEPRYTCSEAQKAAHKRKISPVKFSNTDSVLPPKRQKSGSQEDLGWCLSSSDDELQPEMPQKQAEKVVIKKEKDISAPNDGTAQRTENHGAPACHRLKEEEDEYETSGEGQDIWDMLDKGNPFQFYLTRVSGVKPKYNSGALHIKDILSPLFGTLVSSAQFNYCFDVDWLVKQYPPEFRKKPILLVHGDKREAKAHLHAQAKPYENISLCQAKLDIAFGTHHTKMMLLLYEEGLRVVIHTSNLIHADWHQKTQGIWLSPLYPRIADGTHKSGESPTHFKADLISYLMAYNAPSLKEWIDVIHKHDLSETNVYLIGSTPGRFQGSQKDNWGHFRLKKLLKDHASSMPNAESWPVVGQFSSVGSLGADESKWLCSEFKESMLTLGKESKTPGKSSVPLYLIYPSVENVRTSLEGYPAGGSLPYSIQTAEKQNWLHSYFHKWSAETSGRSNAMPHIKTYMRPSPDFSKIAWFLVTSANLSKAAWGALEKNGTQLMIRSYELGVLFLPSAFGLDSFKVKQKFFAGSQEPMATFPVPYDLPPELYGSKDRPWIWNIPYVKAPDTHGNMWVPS
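Enzyme-compound mixtures sat 15 min at room temperature, followed by a 5 min reaction with 15 nM final substrate and 10 min with AlphaScreen beads. Recombinant human Tdp1 was used at 1 nM final.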
DT40 TDP1 no CPT: qHTS for Inhibitors of human tyrosyl-DNA phosphodiesterase 1 (TDP1): qHTS in cells in absence of CPT; DT40 Tdp1-/- hTDP1 cells, no CPT, ATP luminescence, 48 h; Potency, µM (highest dose often 46.2 µM), without a hit: at the top dose activity change, negative = growth inhibition, hits mostly inhibitors; 420,000 tested, 15% active; AID 686978, 2013; note: potency is the fitted concentration of half-maximal effect; % is set by controls: 0 for no effect and ±100 for the full control effect; nearly all actives have a fitted effect of over 55% in size
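A cellular qHTS used chicken DT40 cells lacking endogenous Tdp1 but carrying stably transfected human TDP1. Compounds were applied without camptothecin, and cell growth kinetics were judged by ATP-dependent luminescence after ≥48 hr.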
* hit, by the source's call; [ ] = dose if it differs, or a comment. Unless noted, calls come from the whole dose curve; as a rule, active = well fitted curve in the direction sought with a large enough effect; inconclusive = small, poorly fitted or top-dose-only effect, or another doubt; inactive = no such curve, though single readings can be large; an effect the other way counts as inactive or inconclusive.

CC(C)(C)c1ccc(CSc2ccc(S(=O)(=O)N3CCOCC3)cn2)cc1 was read as TDP1 cell CPT inconclusive, IL-1B inflam inh -3.0, HepG2 viability -34.0%, TGFb inhibitor inconclusive, TDP1 block -2.1% and DT40 TDP1 no CPT inconclusive.
Screening COc1cc(-c2c(C#N)c(N)nc3c2CCCC3)ccc1O returned TDP1 cell CPT 14.6µM*, IL-1B inflam inh 27.1, HepG2 viability 0.1%, TGFb inhibitor inconclusive, TDP1 block 3.8% and DT40 TDP1 no CPT 16.4µM*.
Screening O=C(NCc1ccco1)c1ccc(Cl)c(S(=O)(=O)N2CCCC2)c1 returned TDP1 cell CPT inconclusive, IL-1B inflam inh 13.4, HepG2 viability 0.7%, TGFb inhibitor -6.9%, TDP1 block -2.7%[56.1 µM] and DT40 TDP1 no CPT 2.0%.
For CN1CCN(C(=S)c2ccc(OCC(=O)Nc3cccc(C(F)(F)F)c3)cc2)CC1 the results were TDP1 cell CPT 20.6µM*, IL-1B inflam inh inconclusive, HepG2 viability -30.7%, TGFb inhibitor -45.3%, TDP1 block 0.0% and DT40 TDP1 no CPT 9.2µM*.
CC1Cc2ccccc2N1C(=O)CSc1nncn1C (stereo not given) was read as TDP1 cell CPT 8.2%, IL-1B inflam inh 4.0, HepG2 viability -3.4%, TGFb inhibitor 9.9%, TDP1 block 2.4% and DT40 TDP1 no CPT -19.6%.
CC(C)/C=C(/C(=O)c1ccc(Cl)cc1Cl)n1cncn1 was read as TDP1 cell CPT inconclusive, IL-1B inflam inh -71.4*, HepG2 viability -30.4%, TGFb inhibitor -5.4% and DT40 TDP1 no CPT 20.6µM*.
CCOC(=O)C1=C(Nc2ccccc2)CC(C)(O)C(C(=O)OCC)C1c1ccccc1 (stereo not given) was read as TDP1 cell CPT -0.3%, IL-1B inflam inh -16.8, HepG2 viability 4.1%, TGFb inhibitor 10.2%, TDP1 block 0.0% and DT40 TDP1 no CPT 1.3%.
`Cc1ccc(/C=N/Nc2nc3ccccc3[nH]2)s1` gave TDP1 cell CPT 14.6µM*, IL-1B inflam inh -107.8*, HepG2 viability -16.6%, TGFb inhibitor inconclusive, TDP1 block 8.1% and DT40 TDP1 no CPT inconclusive.
Screening C=CC[C@H](CC(=O)NCCO)C(=O)N[C@H](COC(=O)[C@@H](CC=C)CC(=O)OC(C)(C)C)Cc1ccccc1 returned TDP1 cell CPT -18.0%, IL-1B inflam inh 7.9, HepG2 viability 1.1%, TGFb inhibitor 8.6%, TDP1 block 0.5% and DT40 TDP1 no CPT inconclusive.
COCC(=O)N(C)C[C@@H]1Oc2ncc(Br)cc2C(=O)N([C@@H](C)CO)C[C@H]1C was read as TDP1 cell CPT 14.1%, IL-1B inflam inh 7.7, HepG2 viability -16.9%, TGFb inhibitor -16.8% and DT40 TDP1 no CPT -19.1%.
For CC1=CC(=O)C=C(C)C1=NOc1ccccc1[N+](=O)[O-] the results were TDP1 cell CPT 1.3µM*, IL-1B inflam inh inconclusive, HepG2 viability 5.2%, TGFb inhibitor 2.3%, TDP1 block 6.3% and DT40 TDP1 no CPT 2.06µM*.
For Cc1cccc(N(Cc2cc(=O)[nH]c3ccccc23)C(=O)CCl)c1 the results were TDP1 cell CPT 4.11µM*, IL-1B inflam inh -107.0*, HepG2 viability -13.3%, TGFb inhibitor -12.0% and DT40 TDP1 no CPT 5.17µM*.
COC(=O)c1ccc2nc(Nc3nc4ccc(F)cc4s3)sc2c1 was read as TDP1 cell CPT -20.8%, IL-1B inflam inh 19.9, HepG2 viability -34.8%, TGFb inhibitor 17.8µM*, TDP1 block 7.0% and DT40 TDP1 no CPT inconclusive.
Screening CC(C)C(=O)Nc1ccc2c(c1)C(=O)N(CCC(=O)O)C2=O returned TDP1 cell CPT -9.9%, IL-1B inflam inh 2.8, HepG2 viability 0.1%, TGFb inhibitor 0.2%, TDP1 block 4.0% and DT40 TDP1 no CPT 29.1µM*.
Cc1ccc(S(=O)(=O)N2C[C@@H]3CCCC[C@@H]3[C@@H](C)[C@H]2c2cn(Cc3ccccc3)c3ccccc23)cc1 was read as TDP1 cell CPT 6.51µM*, IL-1B inflam inh 5.1, HepG2 viability -0.3%, TGFb inhibitor -28.3%, TDP1 block 0.7%[56.1 µM] and DT40 TDP1 no CPT 7.31µM*.
For COc1ccc(CCN2C(=O)c3[nH]nc(-c4ccccc4O)c3C2c2ccccc2)cc1 (stereo not given) the results were TDP1 cell CPT 5.17µM*, HepG2 viability -79.1%, TGFb inhibitor inconclusive, TDP1 block 6.1% and DT40 TDP1 no CPT 5.8µM*.
For Cc1ccccc1OCc1nc(-c2ccc(NC(=O)c3ccc4c(c3)OCO4)cc2)no1 the results were TDP1 cell CPT inconclusive, IL-1B inflam inh 13.3, HepG2 viability 20µM*, TGFb inhibitor inconclusive, TDP1 block 2.0% and DT40 TDP1 no CPT 23.1µM*.
`CN(C)c1ccc(C(=O)NCC(c2cccs2)N2CCOCC2)cc1` (stereo not given) gave TDP1 cell CPT -5.3%, IL-1B inflam inh -25.9, HepG2 viability -18.8%, TGFb inhibitor -4.4%, TDP1 block 2.8% and DT40 TDP1 no CPT -19.2%.
For CCOC(=O)C1(CCc2ccccc2)CCN(Cc2ccccn2)CC1 the results were TDP1 cell CPT -18.0%, IL-1B inflam inh 0.0, HepG2 viability -10.3%, TGFb inhibitor inconclusive, TDP1 block 0.0% and DT40 TDP1 no CPT inconclusive.
CCCCNC(=O)c1nc(-c2cc3ccccc3[nH]2)oc1-c1cccc(C(F)(F)F)c1 was read as TDP1 cell CPT 14.6µM*, IL-1B inflam inh -3.4 and DT40 TDP1 no CPT inconclusive.
Screening C[C@H]1CN(c2ccc(Br)cc2)C(=O)[C@@H]1CC(=O)Nc1ccccc1 returned TDP1 cell CPT inconclusive, IL-1B inflam inh 4.8, HepG2 viability -21.3%, TGFb inhibitor 21.7% and DT40 TDP1 no CPT inconclusive.
Screening CC(C)[C@H](NC(=O)OCc1ccccc1)C(=O)OCC(=O)N1CCN(c2ccccc2)CC1 returned TDP1 cell CPT 7.6%, IL-1B inflam inh 6.9, HepG2 viability 1.6%, TGFb inhibitor 0.6%, TDP1 block 0.9% and DT40 TDP1 no CPT -28.6%.
For Cc1cc(C)c2ccc(=O)n(CC(=O)N/N=C/c3ccccc3Cl)c2n1 the results were TDP1 cell CPT 2.7%, IL-1B inflam inh 14.7, HepG2 viability 2.7%, TGFb inhibitor 27.5%, TDP1 block -5.6% and DT40 TDP1 no CPT -13.8%.
OCC[C@H]1C[C@H](O)[C@@H](O)[C@]2(OCc3ccccc32)O1 was read as TDP1 cell CPT -26.4%, IL-1B inflam inh 4.9, HepG2 viability 1.2%, TGFb inhibitor -1.7%, TDP1 block -0.7% and DT40 TDP1 no CPT 2.3%.
For COc1ccc2nc(NCCO)[nH]c2c1 the results were TDP1 cell CPT -3.7%, IL-1B inflam inh 30.0, HepG2 viability 4.9%, TGFb inhibitor 6.2%, TDP1 block 5.8% and DT40 TDP1 no CPT -15.3%.
`CCCCOc1ccc(C(=O)NCCN2CCC(n3c(=O)[nH]c4ccccc43)CC2)cc1` gave TDP1 cell CPT inconclusive, IL-1B inflam inh -16.8 and DT40 TDP1 no CPT inconclusive.
